A number with no mark means an inactive call.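 How the source made its calls: active = AUC reduced over 20% with Padj below 0.05 in at least 2 of 3 replicates; inactive = otherwise.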
Assays:
Test in all cases: growth AUC relative to DMSO control (median of replicates) (fraction); higher = more growth (less inhibition), active = hit call of the paper
Conditions in all cases: 20 µM; 24 h
Akkermansia muciniphila = tested on: Akkermansia muciniphila
How it was run: (§1)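 Gut bacterial monocultures in mGAM were treated with 20 µM compound (1% DMSO) and grown anaerobically at 37 °C in round-bottom 96-well plates from OD600 0.05. OD600 was read hourly for 24 h, with the minimum OD set to 0. Area under the growth curve was normalised to the plate median of solvent-only wells, or to row and column medians on the industrial chemical plate. Each value is the median of three biological replicates, each grown on a separate day.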

Bacteroides caccae = tested on: Bacteroides caccae
How it was run: as §1

Bacteroides clarus = tested on: Bacteroides clarus
How it was run: as §1

Bacteroides dorei = tested on: Bacteroides dorei
How it was run: as §1

Bacteroides stercoris = tested on: Bacteroides stercoris
How it was run: as §1

[1] = tested on: Bacteroides thetaiotaomicron
How it was run: as §1

Bacteroides uniformis = tested on: Bacteroides uniformis
How it was run: as §1

[2] = tested on: Bifidobacterium longum subsp. longum
How it was run: as §1

Clostridium difficile = tested on: Clostridium difficile
How it was run: as §1

Collinsella aerofaciens = tested on: Collinsella aerofaciens
How it was run: as §1

Coprococcus comes = tested on: Coprococcus comes
How it was run: as §1

Escherichia coli ED1a = tested on: Escherichia coli ED1a
How it was run: as §1

Escherichia coli IAI1 = tested on: Escherichia coli IAI1
How it was run: as §1

Eubacterium rectale = tested on: Eubacterium rectale
How it was run: as §1

[3] = tested on: Fusobacterium nucleatum subsp. animalis
How it was run: as §1

Lactobacillus gasseri = tested on: Lactobacillus gasseri
How it was run: as §1

Lactobacillus paracasei = tested on: Lactobacillus paracasei
How it was run: as §1

Odoribacter splanchnicus = tested on: Odoribacter splanchnicus
How it was run: as §1

[4] = tested on: Parabacteroides distasonis
How it was run: as §1

Parabacteroides merdae = tested on: Parabacteroides merdae
How it was run: as §1

Compound	growth AUC (Akkermansia muciniphila)	growth AUC (Bacteroides caccae)	growth AUC (Bacteroides clarus)	growth AUC (Bacteroides dorei)	growth AUC (Bacteroides stercoris)	growth AUC [1]	growth AUC (Bacteroides uniformis)	growth AUC [2]	growth AUC (Clostridium difficile)	growth AUC (Collinsella aerofaciens)	growth AUC (Coprococcus comes)	growth AUC (Escherichia coli ED1a)	growth AUC (Escherichia coli IAI1)	growth AUC (Eubacterium rectale)	growth AUC [3]	growth AUC (Lactobacillus gasseri)	growth AUC (Lactobacillus paracasei)	growth AUC (Odoribacter splanchnicus)	growth AUC [4]	growth AUC (Parabacteroides merdae)
CC1(C)C(C=C(Cl)Cl)C1C(=O)OCc1cccc(Oc2ccccc2)c1 (mixture of isomers)	1.02	0.991	0.98	1.01	1.07	1.02	1.03	0.957	1.01	0.942	0.964	1.02	0.98	0.911	0.954	0.864	1.01	0.977	1	0.951
Clc1cccc(Cl)c1Cl	0.898	1.04	0.992	0.997	0.945	1.02	1.01	1.04	0.996	0.973	1.01	0.985	0.997	0.982	1	1.02	1.03	1	1	1.01
CNC(=O)Oc1ccccc1OC(C)C	0.914	0.993	0.977	1.01	1.01	0.975	0.979	0.996	0.986	0.955	0.974	0.986	0.982	0.952	0.994	0.892	0.982	1.02	1.01	0.981
CCSCCSP(=S)(OC)OC	1.09	1.02	0.996	0.996	1.07	0.992	1.01	1.03	1.03	1.09	1.1	1.01	1	0.899	1.05	1.06	1.01	1.07	1.05	0.988
COCC(=O)N(c1c(C)cccc1C)N1CCOC1=O	0.966	0.969	0.945	1	0.978	0.99	1	0.963	0.983	0.997	0.939	0.975	1.02	0.964	0.882	0.914	0.953	0.984	1.03	1.01
Clc1ccccc1-c1nnc(-c2ccccc2Cl)nn1	0.748	0.892	0.969	0.974	1.25	0.999	0.974	0.825	0.997	0.942	0.911	0.99	0.978	0.997	0.943	0.964	0.79	0.887	0.991	1.03
CCCCN(CCCC)N=O	0.985	1.01	1.02	1.01	1	1	1	1.01	1.01	1.03	0.982	0.995	1	1.02	1.02	1.11	1.02	1	1.16	1.01
O=c1oc2ccccc2c(O)c1C1CC(c2ccc(-c3ccc(Br)cc3)cc2)Cc2ccccc21 (stereo not given)	0.966	0.91	0.335 (active)	0.89	0.00883 (active)	0.788 (active)	0.86	0.647 (active)	0.263 (active)	0.911	0.856	0.998	1	0.567 (active)	0.96	0.652 (active)	0.714 (active)	0.99	0.126 (active)	0.00968 (active)
O=C(O)CCCOc1ccc(Cl)cc1Cl	0.929	1.04	0.978	1.02	0.922	1.02	1.07	1.06	1.01	0.984	1.05	0.984	0.981	1.18	0.933	1.01	1	1.11	0.919	0.979
O=c1oc2ccccc2c(O)c1C1CC(c2ccc(OCc3ccc(C(F)(F)F)cc3)cc2)Cc2ccccc21 (mixture of isomers)	0.908	0.919	0.548 (active)	1.02	0.176 (active)	0.97	0.989	0.525 (active)	0.0158 (active)	0.788 (active)	0.858	1.03	1.04	0.431 (active)	1.02	0.484 (active)	0.631 (active)	0.989	0.031 (active)	0.251 (active)
O=c1c2cc(F)ccc2nc(-n2cncn2)n1-c1ccc(Cl)cc1Cl	0.855	0.976	0.979	1.05	1	0.925	0.937	0.791	1.12	1.07	0.999	0.987	0.99	0.963	0.976	1.05	0.634	0.977	1.02	0.93
COc1ncc(F)c2nc(S(=O)(=O)Nc3c(F)cccc3F)nn12	0.991	1.02	0.985	1.01	1.13	0.974	1	1.01	0.994	1.01	1.03	1.01	0.989	1	1.02	1.01	1	0.992	0.983	1.01
CC(C)=CC1C(C(=O)OCc2coc(Cc3ccccc3)c2)C1(C)C (stereo not given)	0.878	0.995	0.943	1	0.965	0.973	0.988	0.899	1.02	0.936	1.01	0.996	1.01	0.917	0.878	1.06	1.12	0.98	1.01	0.944
CC(C1CC1)C(O)(Cn1cncn1)c1ccc(Cl)cc1 (mixture of isomers)	1.04	0.83	0.987	0.941	1.41	0.893	0.929	1.09	0.966	0.926	0.936	1.01	0.971	1.02	1.09	0.975	1.06	0.8	1.01	0.988
COP(N)(=O)SC (stereo not given)	1.22	1.01	1.04	1.01	1.1	1.04	1.03	0.989	1.03	1.04	1.08	1.03	1.02	1.08	1.11	0.836	1.07	1.04	1.01	1.06
CC(C)(C)C(O)C(Cc1ccc(Cl)cc1Cl)n1cncn1 (mixture of isomers)	1.11	0.923	0.969	0.889	0.868	0.921	0.932	1.04	1.01	0.936	0.982	0.981	0.979	0.845	0.963	0.947	1.01	0.989	0.871	0.889

Compound	growth AUC (Akkermansia muciniphila)	growth AUC (Bacteroides caccae)	growth AUC (Bacteroides clarus)	growth AUC (Bacteroides dorei)	growth AUC (Bacteroides stercoris)	growth AUC [1]	growth AUC (Bacteroides uniformis)	growth AUC [2]	growth AUC (Clostridium difficile)	growth AUC (Collinsella aerofaciens)	growth AUC (Coprococcus comes)	growth AUC (Escherichia coli ED1a)	growth AUC (Escherichia coli IAI1)	growth AUC (Eubacterium rectale)	growth AUC [3]	growth AUC (Lactobacillus gasseri)	growth AUC (Lactobacillus paracasei)	growth AUC (Odoribacter splanchnicus)	growth AUC [4]	growth AUC (Parabacteroides merdae)
O=C1C(Cl)=C(Cl)C(=O)c2ccccc21	0.907	0.987	0.987	0.958	0.962	0.996	0.986	0.904	0.912	0.988	1.05	1.02	0.973	1.34	1.02	0.929	0.941	0.797	0.938	0.967
CCOC(=O)CC(SP(=S)(OC)OC)C(=O)OCC (stereo not given)	1.13	0.953	1	0.881	0.982	0.977	0.965	1.09	0.845	0.955	0.984	0.975	1.02	1.07	0.977	0.917	1.13	1.07	0.959	1.01
O=S(=O)(c1ccccc1)c1ccccc1	0.901	0.966	1.01	0.993	1.03	0.997	0.982	1.01	1.02	0.964	0.977	0.988	0.97	1.03	1	0.914	1.03	0.999	1.02	0.929
O=[N+]([O-])C(Br)(CO)CO	0.966	0.987	1.01	1.03	1.01	0.962	0.976	0.991	0.996	1.01	0.925	1	0.987	0.949	1	0.958	0.999	1	1.03	0.998
CCSCc1ccccc1OC(=O)NC	0.874	1.01	0.972	0.995	0.992	0.967	0.973	0.967	0.972	1	0.959	0.971	0.98	0.933	0.973	1.13	1.01	1.03	1.06	1.01
CCCN(CCC)c1c([N+](=O)[O-])cc(S(N)(=O)=O)cc1[N+](=O)[O-]	0.998	0.956	0.896	0.932	0.809	0.948	0.89	0.987	0.975	0.975	0.973	0.996	0.973	0.894	0.9	0.935	0.942	0.934	0.971	0.997
Nc1ccc(Cl)cc1Cl	1.06	1	1.01	1.02	0.97	1.03	0.993	1.04	1.03	1.04	1.03	1.01	1	1.01	1.11	1.02	0.976	1.1	1.02	1.01
c1ccc2c(c1)ccc1c3ccccc3sc21	1.03	0.999	0.987	0.969	1	0.998	0.972	1.25	1.02	0.99	0.965	0.988	1	0.942	1.01	0.974	1.03	0.984	1.1	1
CCNP(=S)(OC)O/C(C)=C/C(=O)OC(C)C (stereo not given)	0.983	0.966	0.957	0.998	1	0.953	0.993	0.983	0.986	1.01	0.987	1	0.951	1.13	0.981	0.968	0.994	0.956	0.991	0.963
Cc1cc(C2CC2)nc(Nc2ccccc2)n1	0.934	0.979	0.939	0.916	0.756	0.903	0.981	1.04	0.959	0.953	1.04	0.984	0.962	1.05	1.03	0.982	0.969	1.04	1.01	0.894
CN(C)NC(=O)CCC(=O)O	0.948	1	1.01	1.04	1.01	0.998	0.992	1.01	0.991	1	0.998	0.988	1.01	0.926	0.956	1.01	1.02	0.989	1.03	1.02
COP(=S)(OC)Oc1cc(Cl)c(Br)cc1Cl	0.9	0.961	0.966	0.995	1.03	0.963	1.01	0.971	0.966	0.978	0.982	0.987	0.965	1.03	0.952	1.06	0.996	1.02	0.946	0.917
CCOc1cc(Oc2ccc(C(F)(F)F)cc2Cl)ccc1[N+](=O)[O-]	1.08	0.966	1.01	0.917	0.905	1.01	0.992	1.03	0.993	0.881	0.602 (active)	1.01	0.979	0.989	1.09	0.939	0.955	1.08	1.01	0.954
CCOCCN(C(=O)CCl)C(=C(C)C)c1ccccc1	0.903	1.01	0.998	1	0.967	0.937	0.944	1.04	0.954	1.02	0.999	0.98	0.976	0.982	0.986	0.935	1.01	0.978	0.955	1
ClCC1C(CCl)C2(Cl)C(Cl)=C(Cl)C1(Cl)C2(Cl)Cl (stereo not given)	0.995	0.971	0.999	0.972	0.985	0.994	1.01	1.02	0.989	0.962	0.945	0.973	1	1.02	1.08	0.931	0.974	1.06	1.01	0.995
Cc1cc(C(F)(C(F)(F)F)C(F)(F)F)ccc1NC(=O)c1cccc(I)c1C(=O)NC(C)(C)CS(C)(=O)=O	1.06	1.2	1.2	1	0.937	1.02	1.01	1.06	0.92	1.7	1.21	1.1	1.14	1.09	1.13	3.03	1.48	0.994	0.795	0.99
